The campaign covered roughly 2,100 compounds. About 480 (23%) were called active. Roughly 5% stayed inconclusive and do not appear here.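 How the source made its calls: active means fitted curve reaches 40% activation at or below the top valid concentration, in every replicate test; inconclusive means replicate tests disagree on the call; inactive means the rest, including activity in the opposite direction.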 Only a sample is shown. Measured potencies and affinities stand elsewhere.
experiment: PGC1a acetylation increase, cellular AlphaLISA – cell-based, cherry-picked samples, set 6, dose response (AID 720513); conditions: U2OS PGC1a acetylation AlphaLISA, overnight, 0 = neutral, -100 = inhibitor control; series mostly up to 19.5 µM;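 further: cells made to overexpress flag tagged PGC1a plus GCN5 acetyltransferase by viral infection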

outcome, inactive:
O=C(C[C@H]1C[C@H]2c3cc(NC(=O)C4CCC4)ccc3O[C@H]2[C@H](CO)O1)NCc1ccc(-c2ccccc2)cc1
O=C1c2ccsc2SCCN1Cc1cccc(Cl)c1
Cc1cccc(N2C(=O)C(Cl)=C(N3CCOCC3)C2=O)c1
O=S(=O)(c1cccs1)N1CCCCN2[C@H](CO)[C@H](c3ccc(/C=C/c4ccccc4)cc3)[C@H]2C1
O=C(NC[C@@H]1N[C@@H](CO)[C@H]1c1ccc(C2=CCCCC2)cc1)c1ccc(F)cc1
C[C@H](CO)N1C[C@H](C)[C@@H](CN(C)Cc2ccccc2F)Oc2ncc(Br)cc2C1=O
O=S(=O)(Nc1ccccc1N1CCCCC1)c1ccc(F)cc1
CCCN(CCC)S(=O)(=O)c1ccc(C(=O)Nc2nnc(CSC)o2)cc1
Cc1noc(C)c1S(=O)(=O)Nc1ccc2c(c1)C(=O)N([C@@H](C)CO)C[C@@H](C)[C@@H](CN(C)S(=O)(=O)c1ccccc1)O2
O=S(=O)(C/C(=C/CO)S(=O)(=O)c1ccccc1)c1ccccc1
CCN(C(=O)CN1CCN(c2ccccc2O)CC1)c1c(N)n(Cc2ccccc2)c(=O)[nH]c1=O
CO[C@H](CN(C)S(=O)(=O)c1ccc(Cl)cc1)[C@H](C)CN([C@H](C)CO)S(=O)(=O)c1cccc(Cl)c1
OCC1OC(Oc2c(Br)cc(Br)cc2Br)C(O)C(O)C1O (stereo not drawn)
CCc1ccc(C(=O)CN(C#N)c2nc(C)cc(C)n2)cc1
COc1ccc(Cn2nnnc2CN(Cc2cc3ccc(C)cc3[nH]c2=O)C2CCCC2)cc1
COc1ccccc1NS(=O)(=O)c1cc(NC(=O)c2[nH]c(C)c(C(C)=O)c2C)ccc1N1CCOCC1
CCCCCCNC(=O)O[C@@]12CN(S(=O)(=O)c3ccc(C)cc3)C[C@]1(O)Cn1c(=O)n(CCCCCC)c(=O)n1C2
O=C(Nc1cccc(Cl)c1)Nc1ccc2c(c1)OCO2
O=C(O)c1cc(-c2ccc3c(c2)OCO3)nc2ccccc12
COc1ccc(NC(=O)[C@H](Cc2c[nH]c3ccccc23)NC(=O)[C@@H]2Cc3ccccc3CN2)cc1
Clc1ccc2nc(COc3ccccc3)[nH]c2c1
C[C@@H]1CN([C@H](C)CO)C(=O)c2cc(NC(=O)CCCCCC(=O)Nc3ccccc3N)ccc2O[C@H]1CN(C)S(=O)(=O)c1ccc(Cl)cc1
C[C@H](CO)N1C[C@H](C)[C@@H](CN(C)Cc2ccc(C(F)(F)F)cc2)OCc2cnnn2CCCC1=O
COc1ccc(C(NC(=O)c2c(F)c(F)c(F)c(F)c2F)c2ccccc2)cc1 (stereo not drawn)
CO[C@@H]1CN(C)C(=O)c2ccc(NS(C)(=O)=O)cc2OC[C@@H](C)N(Cc2nccs2)C[C@@H]1C
O=C(C[C@@H]1C[C@@H]2c3cc(NC(=O)C4CCC4)ccc3O[C@@H]2[C@@H](CO)O1)NCc1ccc(-c2ccccc2)cc1
CC1=C(Cl)C2=NS(=O)(=O)CCN2C=C1Cl
O=C(c1ccc(Cl)cc1)C(Cn1cncn1)C(Sc1ccccc1)c1ccccc1 (stereo not drawn)
CCCNC(=O)N(C)C[C@H]1Oc2cc(C#CCC(C)C)ccc2S(=O)(=O)N([C@@H](C)CO)C[C@H]1C
COc1cc(CCC(=O)Nc2cc(C)cc(C)c2)cc(OC)c1OC
Cc1ccc(S(=O)(=O)N(CC2CO2)c2ccccc2[N+](=O)[O-])cc1 (stereo not drawn)
CC(C)c1ccccc1NC(=O)Cn1c(-c2ccccc2Cl)nc2ccccc21
O=S(=O)(O)c1nc2ccccc2n1Cc1ccc(Cl)cc1
O=S(=O)(c1ccc(N2CCC(c3ccc(Cl)cc3)=N2)cc1)N(CCO)CCO
COc1cccc(N2C(=NC(=O)c3ccccc3)SC3CS(=O)(=O)CC32)c1 (stereo not drawn)
CCOC(=O)c1ccc2[nH]c(C)c(CN3CCN(C)CC3)c(=O)c2c1
CC(Sc1nnc(N)s1)C(=O)Nc1ccc2c(c1)OCO2 (stereo not drawn)
CCCN(C)C[C@H]1Oc2cc(C#Cc3ccc(OC)cc3)ccc2S(=O)(=O)N([C@@H](C)CO)C[C@H]1C
C[C@H](CO)N1C[C@H](C)[C@H](CN(C)C(=O)C2CCCCC2)Oc2cc(-c3ccccc3)ccc2S1(=O)=O
Cc1cc(N)c2cc(NC(=O)/C=C/c3ccccc3Cl)ccc2n1
COc1ccc(-c2cn[nH]c2-c2ccc(O)cc2O)cc1
O=C(CCCc1cccs1)NCCc1c[nH]c2ccccc12
O=C(CN1C(=O)C2C3CC(C(Br)C3Br)C2C1=O)OCC(=O)c1cccc([N+](=O)[O-])c1 (stereo not drawn)
CC1=C(C(=O)OC(C)(C)C)C(c2ccc3ccccc3c2)NC(=O)N1C (stereo not drawn)
O=C(O)Cn1cc(C(=O)C(F)(F)F)c2ccccc21
O=C(Cn1cc(C(=O)c2cccs2)c2ccccc21)NCC1CCCO1 (stereo not drawn)
Cc1ccc(C(=O)Nc2nc(=O)n(C(=O)CC(C)C)s2)cc1
CN(C)c1ccc(/C=N/N(CCC#N)C2=NS(=O)(=O)c3ccccc32)cc1
O=C(COc1ccccc1Cl)Nc1ccc(Cl)cn1
COc1ccccc1C(=O)N1C(CC(=O)Nc2cc(Cl)ccc2C)C(=O)NC2CCCCC21 (stereo not drawn)
Cc1ccc(Sc2ncnc3onc(C)c23)c(C)c1
Cc1ccccc1CS(=O)(=O)c1nnc([C@H](CC(C)C)NC(=O)OC(C)(C)C)o1
COc1ccc(S(=O)(=O)N2CCC(C(=O)N3CCC(C(N)=O)CC3)CC2)cc1Cl
Cc1ccc(CN2CC(C(=O)N3CCN(S(=O)(=O)c4cccc(F)c4)CC3)CC2=O)cc1 (stereo not drawn)
CC(C)CC#Cc1ccc2c(c1)O[C@H](CN(C)C(=O)Cc1ccccc1)[C@H](C)CN([C@H](C)CO)S2(=O)=O
COCCn1c(C)c(C)c2c(NCCc3ccccc3)ncnc21
O=CNCCc1nc2ccccc2n1CCc1ccccc1
CN1CCN(C2=C(Cl)C(=O)N(CCc3ccccc3)C2=O)CC1
Cc1ccc(-c2ccc(C3[C@@H]4CN(C(=O)Nc5ccc(C(F)(F)F)cc5)C[C@H]3N4)cc2)cc1 (stereo partly drawn)
COCCNC(=O)CSc1nc2c(n1-c1ccccc1)CCCC2
C[C@@H]1CN([C@H](C)CO)C(=O)c2cccc(NC(=O)C3CCCCC3)c2O[C@@H]1CN(C)CC1CCCCC1
CCOC(=O)c1ccc(-c2c(-c3cc(OC)c(OC)c(OC)c3)noc2C)cc1F
O=C(C[C@@H]1C=C[C@@H](NC(=O)Nc2ccc(F)cc2)[C@@H](CO)O1)NCCN1CCCC1
CC(C)c1nc2sc3c(NCc4ccco4)ncnc3c2c2c1COC(C)(C)C2
COc1cccc(-n2c(Cc3cc(=O)[nH]c(=O)[nH]3)nnc2SCc2cccc(C(F)(F)F)c2)c1
Cc1cccc(-c2ccc(C3[C@@H]4CN(C(=O)Nc5ccc(C(F)(F)F)cc5)C[C@H]3N4)cc2)c1 (stereo partly drawn)
O=C(Nc1ccc(F)cc1)c1sc2cc(C(F)(F)F)cnc2c1-c1cccs1
COc1ccc(N(Cc2cc3cc(OC)ccc3[nH]c2=O)S(C)(=O)=O)cc1
COc1ccc(Oc2c(Cl)cnn(-c3ccccc3)c2=O)cc1
O=C(Nc1ccccc1)Nc1cc(Cl)cc(Cl)c1
C[C@H](CO)N1C[C@H](C)[C@@H](CN(C)C(=O)Nc2ccc(F)cc2)Oc2ncc(C#CC3CC3)cc2C1=O
O=C(c1ccco1)N1CCN(c2ncnc3scc(-c4cccs4)c23)CC1
COc1ccc(C2CC(c3cccs3)=NN2c2nc(C)c(C(C)=O)s2)cc1OC (stereo not drawn)
CCOC(=O)C1CCN(C(=O)CSc2ccc(Br)cc2)CC1
COc1ccccc1Oc1ccc2c(c1)C(=O)N(c1ccc(C)cc1)C2=O
O=C(O)c1cc(N2CCCCC2)ccn1
N#Cc1sc2nccc(Nc3ccccc3)c2c1N
c1ccc(N2CCN(C3CC4CCC3C4)CC2)cc1 (stereo not drawn)
COc1ccc(C(=O)Nc2ccc(S(=O)(=O)Nc3cc(C)nc(C)n3)cc2)cc1
Cc1ccc(OC[C@H](O)[C@H](C)NC(C)C)c2c1CCC2
CN(C)c1ccc(Sc2ccc3nc(N)nc(N)c3c2)cc1
O=C(Nc1cccc(F)c1)N1CC(=O)N2[C@@H](CO)[C@@H](c3ccc(C#Cc4cccnc4)cc3)[C@@H]2C1
CCCCCSc1nnc(C)c(=O)[nH]1
O=C(CC1CC1)N[C@H]1CC[C@@H](CCNS(=O)(=O)c2ccc(Cl)cc2)O[C@@H]1CO
CCOC(=O)NC(=O)CSc1nnnn1-c1ccc(C)cc1
CCOC(=O)c1c(-c2ccco2)csc1NC(=O)COC(=O)c1cnccn1
O=C(C[C@H]1CC[C@H](NC(=O)C2CCC2)[C@@H](CO)O1)NCC1CC1
O=C(Nc1ccc(F)cc1)N1CCCCN2[C@H](CO)[C@@H](c3ccc(C#Cc4ccccc4)cc3)[C@H]2C1
Cc1ccccc1-c1ccc(C2[C@@H]3CN(C(=O)Nc4cccc(F)c4)C[C@H]2N3)cc1 (stereo partly drawn)
COCCN(C(=O)CSc1nn(-c2ccc(F)cc2)c(=S)s1)c1c(N)n(CC(C)C)c(=O)[nH]c1=O
COc1ccccc1CNS(=O)(=O)c1cc(C)ccc1OC
C[C@@H]1CN([C@@H](C)CO)C(=O)CCCn2nncc2CO[C@H]1CN(C)Cc1ccc(O)cc1
CCOc1ccc(N(CC(=O)Nc2ccccc2OC)S(=O)(=O)c2ccccc2)cc1

Reference: PubChem BioAssay AID720513 (Broad Institute, 2013)
